Bioassay records from PubChem.
Pf growth 48h – P. falciparum growth inhibition at 48 hours (one generation). P. falciparum luciferase growth in erythrocytes, 48 h. Potency, µM (top dose mostly 28.7 µM), without a hit: at the top dose activity change, negative = inhibition, hits mostly inhibitors. hit rate 5.9% among 310,000. AID 504832; also: potency is read from the fitted curve at half-maximal effect; % is scaled to controls: 0 for no effect and ±100 for the full control effect
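Firefly luciferase activity from engineered P. falciparum reports growth; inhibitors lower the luminescent signal. Cultures contained 2% hematocrit erythrocytes at 0.1% final parasitemia.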
CHX counter – affects cycloheximide protein synthesis inhibition readout, counter-screen; cell reporter, cycloheximide protein synthesis inhibition counterscreen; max response, %; hit rate 12% among 300,000; in the data active = max response mostly above about 13%, no sharp cut-off; inactive = mostly below about 14%; also: read at 38.3 µM for the half of the compounds with a filed dose; 0% is about no effect
Shiga toxin inh – blocks Shiga toxin action in Vero cells; inhibition, % at 38.7 µM; AID 2315; hit rate 9.2% among 290,000; Vero cells, Shiga toxin protein synthesis inhibition reporter; in the data active = inhibition mostly above about 28%, no sharp cut-off; inactive = mostly below about 43%; also: 0% is about no effect
NS1 function inh – influenza NS1 inhibition. Potency, µM (top dose mostly 46.1 µM), for the others: at the top dose activity, positive = more growth. hit rate 0.4% among 270,000; calls by dose curve; also: potency is read from the fitted curve at half-maximal effect; actives are rising curves; nearly all actives have a fitted effect of over 50% in size
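Recovery from NS1-induced slow growth read by OD600 in budding yeast switched to galactose assay medium (pH 6.0, -URA) at 1:100 dilution. Compound 23 nl per well; the matching strain lacking NS1 serves as control.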
Sm TGR inh – blocks Schistosoma mansoni thioredoxin glutathione reductase; AID 485364; Q962Y6; purified TGR, DTNB reduction, TNB absorbance 405 nm; Potency, µM (doses to about 114 µM), for inactives: top-dose activity change, negative = inhibition, most hits filed as inhibitors; hit rate 3% among 360,000; also: potency is read from the fitted curve at half-maximal effect; % is scaled to controls: 0 for no effect and ±100 for the full control effect; nearly all actives have a fitted effect of over 60% in size
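TGR 20 nM + NADPH 100 uM (dispensed conc.), cpd preinc 15 min RT; start with NADPH (500 uM addition) then DTNB (15 mM addition). Kinetic TNB absorbance, 405 nm filter. Four-parameter Hill fit across titration.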
Pf growth 96h – inhibits malaria parasite growth, 96 h; P. falciparum luciferase reporter growth, 96 h; Potency, µM (doses to about 28.7 µM), for inactives: at the top dose activity change, negative = inhibition, actives largely listed as inhibitors; hit rate 6.9% among 320,000; AID 504834; also: potency is read from the fitted curve at half-maximal effect; % is scaled to controls: 0 for no effect and ±100 for the full control effect
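Two parasite generations (96 h, 37 C, 5% CO2) of compound exposure in infected erythrocytes (0.05% parasitemia, 2% hematocrit). Luciferase-reporter P. falciparum; decreased luminescence indicates inhibited growth, aimed at apicoplast-acting delayed death.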
* = called active by the depositor; ? = inconclusive; · = no result given; [ ] = dose if it differs, or a comment. A selection: hits, their analogues and other compounds. The true share with any hit is near 21%. Unless noted, calls follow the shape of the dose curve; as a rule, active = well fitted curve in the direction sought with a large enough effect; inconclusive = small, poorly fitted or top-dose-only effect, or another doubt; inactive = no such curve, though single readings can be large; an effect the other way counts as inactive or inconclusive.

SMILES | Pf growth 48h | CHX counter | Shiga toxin inh | NS1 function inh | Sm TGR inh | Pf growth 96h
Cc1ccccc1CSc1nnc([C@@H]2CCCN2)o1 | -17% | 30 | 44 | 6% | 1% | -5%
NC(=O)c1cc2ccccc2oc1=NCc1ccccc1 | 1% | 17 | 44 | -48% | 3% | 41%
O=C(NCCN1CCOCC1)c1ccc(Cl)c(S(=O)(=O)N2CCCC2)c1 | ? | 6 | -3 | 4% | 11% | 54%
CCOc1cc2[nH]c(=O)n(CCCCCC(=O)NCc3ccco3)c(=O)c2cc1OCC | · | 1 | 0 | 4% | -2% | ·
CC1(C)Cc2c(sc(NC(=O)Nc3ccccc3)c2C(N)=O)CO1 | 65% | 33* | 72 | 6% | 0% | ?
C[C@@H](O)C1NC(=O)[C@H](CCCCN)NC(=O)c2cc([N+](=O)[O-])cc(I)c2OCC[C@@H](C(N)=O)NC1=O (stereo partly drawn) | 18% | -2 | -13 | -2% | -4% | 0%
COc1ccccc1NC(C)C(=O)Nc1ccc(C(C)=O)cc1 (stereo not drawn) | -18% | 5 | -11 | ? | 2% | -20%
Cc1nn(C)cc1CNC(=O)Nc1ccc(Br)cc1Cl | ? | 5 | 19 | -2% | -7% | ?
COc1ccc(OC)c(CCNC(=O)CN2C(=O)COc3ccc(S(=O)(=O)N4CCC(C)CC4)cc32)c1 | · | · | · | · | 4% | ·
C=C(C)CSc1nnc(-c2ccc(OC)cc2)n1N | 47% | 45* | 53* | -6% | 7% | 30%
CCCN(CCC)S(=O)(=O)c1ccc2c(c1)N(CC(=O)NCc1ccc(F)cc1Cl)C(=O)CS2 | · | · | · | · | 0% | ·
CCOC(=O)CSC1=Nc2ccccc2C2=NC(CC(=O)NCc3cccs3)C(=O)N12 (stereo not drawn) | 10µM* | -1 | -9 | ? | -1% | ?
C/C(CC(=O)Nc1cc(C)ccn1)=N\NC(=O)c1ccncc1 | 8% | 8.6* | 20 | -1% | 8% | 1%
CCOC(=O)c1cnc2c(C)cc(Cl)cc2c1NCCCN1CCOCC1 | ? | 1 | -4 | 8% | ? | ?
O=C(CCC(=O)Nc1ccc(Cl)cc1Cl)N/N=C/c1ccc([N+](=O)[O-])o1 | ? | 2 | 38* | · | ? | ?
CC(C)Oc1ccc(-c2cc(C(=O)NCCN3CCOCC3)c3ccccc3n2)cc1 | 2.3µM* | 30* | 61 | -1% | -6% | 31%
CC(=O)c1cccc(NC(=O)N2CCc3ccccc3C2)c1 | 100% | 25* | 100* | -65% | 1% | -14%
CCOc1ccc(NC(=O)c2cccnc2SC)cc1 | 68% | 22* | 20 | · | 3% | 55%
C=C[C@@H]1c2ccccc2N(S(=O)(=O)c2ccc(C)cc2)[C@H](c2ccc(OC(C)=O)cc2)C1(C#N)C#N | 3.7µM* | · | · | · | 1% | ?
CC(=O)c1cccc(NC(=O)c2ccc3c(c2)CCN3S(=O)(=O)c2ccccc2)c1 | ? | 24* | 42 | 11% | -17% | 12µM*
O=C(COc1ccc(Br)cc1)N1CCc2ccccc21 | 36% | 27* | 111* | -4% | -2% | 59%
COc1ccc2c(CNCc3ccco3)c(C(=O)O)n(Cc3cccc(F)c3)c2c1 | · | · | · | · | -1% | ·
O=C(c1ccc(Br)cc1)N1CCN(Cc2ccccc2)CC1 | 16% | -2 | · | -13% | -27% | 19%
COC(=O)CSc1nc2cc(C)ccc2cc1C#N | 120% | 46* | 108* | -18% | 12% | 12%
O=C1C[C@@H](c2ccc(O)cc2)Oc2cc(O[C@@H]3O[C@H](CO)[C@@H](O)[C@H](O)[C@H]3O)cc(O)c21 | · | 7 | -4 | · | · | ·
SMILES | Pf growth 48h | CHX counter | Shiga toxin inh | NS1 function inh | Sm TGR inh | Pf growth 96h
NS(=O)(=O)c1ccc(NC(=O)c2ccc3c(c2)CCN3S(=O)(=O)c2ccccc2)cc1 | -22% | -2 | -8 | -3% | -15% | 4%
COc1cccc(/C=N/n2c(-c3ccco3)nc3ccccc3c2=O)c1 | 30% | 54* | 145* | -19% | -22% | ·
Cc1cccc(C(=O)Nc2cccc3cccnc23)c1 | 97% | 45* | 70* | -65% | 4% | 180%
CCc1cc(C(=O)Nc2cc(S(=O)(=O)N(CC)CC)ccc2N2CCN(C)CC2)sc1C | ? | · | · | · | -14% | 2.6µM*
CN(Cc1ccccc1)C(=O)COC(=O)c1cc(S(=O)(=O)N(C)C)ccc1N1CCCC1 | 9.3µM* | · | · | · | 16% | 12µM*
CCC(=O)Nc1cccc(C2=NOC3(C2)C[C@@H](C(N)=O)N(C(=O)CC)C3)c1 (stereo partly drawn) | 70% | -2 | 0 | 2% | -23% | 0%
NC1(C(=O)NC2(C(=O)O)CCCC2)CCCC1 | · | · | · | -3% | · | ·
CC1(CO)COC2(OC1)C(=O)Nc1ccccc12 (stereo not drawn) | -20% | · | · | · | -4% | ?
COc1ccc(S(=O)(=O)CCC(=O)NCCc2ccc(S(N)(=O)=O)cc2)cc1 | -12% | 11 | -8 | 0% | 40µM* | 9.3µM*
COc1ccc(NC(=O)c2ccco2)c2ccccc12 | -2% | -2 | -4 | -6% | 1% | 0%
O=C(Nc1ccc(Br)cc1)c1cnccn1 | 145% | 32* | 117 | -17% | 3% | 140%
CCCOc1ccc(C2c3c(oc4ccccc4c3=O)C(=O)N2CCCN2CCOCC2)cc1 (stereo not drawn) | ? | 1 | -8 | 13% | 35µM* | ?
Cc1ccc(CCNC(=O)c2cc(C)nc3c2c(C)nn3-c2ccc(C)cc2)cc1 | · | · | · | · | 29% | ·
O=C(CSc1nnc(-c2ccncc2)o1)N1CCCCCC1 | 26% | 10 | 34 | -2% | -29%[57.1 µM] | -11%
N/C(=N\c1nc(CSc2ccccn2)cc(=O)[nH]1)Nc1ccc(Cl)cc1Cl | ? | -3 | -12 | 1% | -1% | ?
COc1cc(C2C3=C(CC(C)(C)CC3=O)OC3=C2C(=O)CC(C)(C)C3)cc([N+](=O)[O-])c1O | -11% | -4 | 15 | -2% | 24% | 26%
CCOC(=O)/C(=C\c1ccc(OC)c(OC)c1)C(=O)c1cccnc1 | -19% | 0 | 1 | -19% | -17% | -7%
CCc1ccc(O)c(-c2cc(C(=O)Nc3cccnc3)[nH]n2)c1 | ? | 28* | 93* | 3% | -2% | 0.41µM*
O=C1/C(=C\c2ccc3c(c2)OCO3)CCC/C1=C/c1ccc2c(c1)OCO2 | 3% | 7 | 50 | -13% | 2% | 0%
Cc1ccc(S(=O)(=O)Nc2c(C)nc3nc[nH]n3c2=O)c(C)c1 | 5% | -1 | 19 | · | -1% | 0%
Cc1cc(Cl)ccc1NC(=O)CN1C(=O)CSc2ccc(S(=O)(=O)N(C)C)cc21 | · | · | · | · | 7% | ·
CCOC(=O)c1ccc(-c2ccc(-c3cc(=O)oc4cc(OC)c(OC)c(OC)c34)cc2)cc1 | · | 7 | 14 | · | · | ·
CCOC(=O)C1CCN(S(=O)(=O)c2ccc3[nH]c(=O)ccc3c2)CC1 | 0% | -3 | -6 | 11% | 8% | 11%
COc1ccc(C(=O)NCC2CCCO2)cc1 (stereo not drawn) | 59% | 36* | 54* | 5% | 0% | 27%
